Assay outcomes as filed in PubChem.
Rows were chosen to be rich in hits. Some 19% of all compounds tested hit in one or more screens of this group.
DT40 TDP1 CPT = DT40-hTDP1 cell growth loss with CPT | chicken DT40 Tdp1-/-;hTDP1 cells + 20 nM CPT, ATP luminescence, 48 h | Potency, µM (top dose mostly 46.2 µM), actives largely listed as inhibitors | hit rate 12% among 420,000; also: nearly all actives have a fitted effect of over 55% in size
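Chicken DT40 Tdp1-/- cells stably complemented with human TDP1 were seeded at 400 cells/well in medium containing 20 nM camptothecin, exposed to pin-transferred compounds, and grown at 37 °C for at least 48 hr. Viability was read as ATP luminescence.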
TDP1 cell noCPT = qHTS for Inhibitors of human tyrosyl-DNA phosphodiesterase 1 (TDP1): qHTS in cells in absence of CPT | DT40 Tdp1-/- hTDP1 cells, no CPT, ATP luminescence, 48 h | Potency, µM (titrated, usually from 46.2 µM), most hits filed as inhibitors | hit rate 15% among 420,000 | AID 686978, 2013; also: nearly all actives have a fitted effect of over 55% in size
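Stably hTDP1-transfected Tdp1-null chicken DT40 cells were treated with library compounds minus camptothecin and grown for at least 48 hr at 37 °C, after which cellular ATP was quantified by luminescence.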
HepG2 tox = kills HepG2 cells in TGF-b inhibitor counter-screen; HepG2 CAGA-GFP viability, ATP luminescence, 18 h; Potency, µM (titrated, usually from 46.1 µM), most hits filed as cytotoxic; hit rate 0.76% among 410,000
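CellTiter-Glo luminescence gave cytotoxicity after 18 hours at 37 degrees C. The cells were HepG2 CAGA-GFP in 1% FBS DMEM, stimulated with 500 pg/mL TGF-beta after compound addition. %Activity was normalised to no-cell wells (complete cell-killing) and DMSO (no toxicity), and curves were fitted and classified.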
TDP1 inh = inhibitors of human tyrosyl-DNA phosphodiesterase TDP1 | Q9NUW8 | recombinant TDP1, AlphaScreen DNA substrate cleavage | Potency, µM (doses to about 130 µM), usual class: inhibitors | hit rate 0.28% among 350,000 | AID 485290; also: nearly all actives have a fitted effect of over 40% in size
Target sequence (Q9NUW8 whole entry, looked up): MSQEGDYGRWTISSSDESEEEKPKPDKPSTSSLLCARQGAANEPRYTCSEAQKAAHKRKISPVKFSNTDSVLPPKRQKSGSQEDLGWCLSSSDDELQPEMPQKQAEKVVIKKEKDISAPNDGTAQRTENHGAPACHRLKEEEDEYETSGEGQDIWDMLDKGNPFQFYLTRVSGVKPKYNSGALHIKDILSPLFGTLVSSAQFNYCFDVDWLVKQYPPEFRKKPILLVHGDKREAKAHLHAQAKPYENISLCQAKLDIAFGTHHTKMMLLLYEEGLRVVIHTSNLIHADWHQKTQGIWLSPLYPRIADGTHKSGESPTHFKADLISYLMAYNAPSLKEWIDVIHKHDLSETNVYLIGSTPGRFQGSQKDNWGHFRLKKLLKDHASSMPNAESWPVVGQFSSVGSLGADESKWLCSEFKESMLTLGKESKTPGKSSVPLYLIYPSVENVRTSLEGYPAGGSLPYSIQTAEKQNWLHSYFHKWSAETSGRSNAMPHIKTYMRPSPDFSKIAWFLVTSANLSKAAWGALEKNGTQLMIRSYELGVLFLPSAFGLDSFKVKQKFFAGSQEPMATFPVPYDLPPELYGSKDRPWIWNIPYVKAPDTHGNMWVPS
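Signal: AlphaScreen proximity between streptavidin donor and anti-FITC acceptor beads on intact substrate. Reaction: Tdp1 1 nM, substrate 15 nM final, 5 min RT after 15 min compound preincubation.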
IL1B secr inh = inhibitors of inflammasome signaling (IL-1 beta secretion). activity change, % at 57.5 µM. AID 743279. THP-1 LPS/ATP IL-1B secretion, AlphaLISA, 16 h; active compounds read low. hit rate 4.7% among 360,000; in the data active = activity change below about -50%; inconclusive = mostly about -30% to -49%
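Secreted IL-1B measured by AlphaLISA bead assay after 16 h compound exposure of THP-1 cells; compounds (final up to 57.5 uM) added 1 h before LPS (250 ng/mL) and ATP (1.25 mM) stimulation; lower signal means less secretion.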
TGFb SMAD3 inh = inhibitors of TGF-b signaling. HepG2 CAGA-GFP TGF-b/SMAD3 reporter, GFP fluorescence, 18 h; TGF-beta stimulated, 500 pg/mL final. hit rate 1.2% among 410,000. Potency, µM (titrated, usually from 46.1 µM), hits mostly inhibitors; also: nearly all actives have a fitted effect of over 65% in size
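HEPG2 CAGA-GFP, 1000 cells/well; 2 h settle, 37 C; cpd via pin tool; TGF-b 500 pg/mL final; 18 h, 37 C; GFP imaging ex488/em500-530; %Activity normalised to -TGF-b and +DMSO controls; CRC fit, curve class.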
A number is an active result; – = inactive; ? = inconclusive; · = not tested or not shown; [ ] = remark or other dose. Unless noted, calls follow the shape of the dose curve; as a rule, active = well fitted curve in the direction sought with a large enough effect; inconclusive = small, poorly fitted or top-dose-only effect, or another doubt; inactive = no such curve, though single readings can be large; an effect the other way counts as inactive or inconclusive.

SMILES	DT40 TDP1 CPT	TDP1 cell noCPT	HepG2 tox	TDP1 inh	IL1B secr inh	TGFb SMAD3 inh
Cc1cccc(C(=O)Nc2ccccc2C(=O)OCc2c(C)noc2C)c1	–	?	–	–	-57	–
CC(CS(=O)(=O)c1ccc2c(c1)NC(=O)CS2)C(=O)NCc1ccccc1Cl (stereo not given)	?	–	–	8.91µM	–	–
CCc1ccc(CNC(=O)CSc2cc(=O)n(C)c3ccc(Cl)cc23)cc1	23µM	23µM	–	–	·	–
O=C(Nc1cccc(-c2nc3ccccc3o2)c1)c1ccc(N2C(=O)C3C4C=CC(C4)C3C2=O)cc1 (stereo not given)	7.3µM	8.2µM	–	–	–	–
CC(=O)Nc1ccc(NC(=O)c2cc(C3CC3)nc3c2cnn3C(C)C)cc1	29µM	?	–	–	–	–
Cc1ccccc1OCC(=O)N/N=C/c1cccc2cccnc12	?	21µM	–	–	–	?
Cc1cccc(N2CCN(C(=O)c3cc4c(=O)n(C)c5ccccc5c4s3)CC2C)c1 (stereo not given)	?	2.3µM	–	–	·	–
CCNc1nc(C)nc2c1oc1ccccc12	0.581µM	–	–	–	–	–
O=C(NCc1ccc2c(c1)OCO2)OCc1ccccc1	–	–	·	·	?	·
CC(NC(=O)c1ccc2ccccc2n1)c1ccccc1 (stereo not given)	?	?	–	–	–	–
Cc1nnc(SC2CC(=O)N(c3ccccc3)C2=O)s1 (stereo not given)	3.7µM	21µM	–	–	–	–
O=C(Nc1ccc(S(=O)(=O)N(Cc2ccccc2)c2ccccc2)cc1)c1ccc(F)cc1	23µM	6.5µM	–	–	·	?
CC1CC(C)CN(C(=O)c2cccc(S(=O)(=O)N(C)c3ccccc3)c2)C1 (stereo not given)	8.2µM	5.8µM	–	–	–	–
Cc1cccc(-n2cnc3c(sc4nc(N5CCOCC5)c5c(c43)CCCC5)c2=O)c1	?	21µM	–	–	?	–
CCOC(=O)c1c(S(=O)(=O)N2CCCC(C(=O)Nc3cccc(C#N)c3)C2)c(C)n(C)c1C (stereo not given)	?	?	–	–	·	–
CCOc1ccc(-c2nnc(SCc3nc4ccccc4[nH]3)n2N)cc1	–	–	–	–	-64	?
O=S(=O)(Nc1nc2ccccc2nc1Nc1ccc(N2CCOCC2)cc1)c1cc(Cl)ccc1Cl	?	13µM	–	–	–	–
O/N=C(/c1ccccc1)c1cc2cc(Br)cc(Br)c2o1	–	?	–	·	-85	–
COc1ccc(/C(C)=N/NC(=O)c2ccccc2N)cc1	–	–	–	–	–	–
COc1ccccc1C(C)Nc1nc(-c2cccnc2)nc2ccccc12 (stereo not given)	18µM	23µM	–	–	?	?
CCOC(=O)N1CCN(c2cc(NCCC(=O)O)c3c4c(onc24)-c2ccccc2C3=O)CC1	?	?	–	–	-64	–
CCOC(=O)N1CCC(NC(=O)CS(=O)Cc2nc(-c3ccc(Cl)cc3)oc2C)CC1 (stereo not given)	?	15µM	–	–	–	?
COc1ccc(CCNC(=O)C2CCCN(S(=O)(=O)c3ccc(F)cc3)C2)cc1 (stereo not given)	?	16µM	–	–	–	–
CCCCN(CC)CCNC(=O)CCn1cnc2onc(-c3ccc(F)cc3)c2c1=O	25.9µM	23.1µM	–	–	·	–
CCOc1ccc(Br)cc1S(=O)(=O)Nc1ccc(NC(=O)c2ccccc2C)cc1	–	–	–	–	–	–
SMILES	DT40 TDP1 CPT	TDP1 cell noCPT	HepG2 tox	TDP1 inh	IL1B secr inh	TGFb SMAD3 inh
O=C(O)CCC(NC(=S)Nc1ccccc1)C(=O)O (stereo not given)	–	–	–	·	–	–
COc1ccc(-c2cc(C(=O)NCCc3ccccc3)c3c(-c4ccccc4)[nH]nc3n2)cc1	?	?	–	–	·	?
O=C(COC(=O)c1ccc([N+](=O)[O-])o1)NC1CCCCC1	0.0082µM	0.0082µM	–	–	–	?
Fc1ccc(-c2csc(-c3cccnc3)n2)cc1F	–	–	–	·	–	–
O=C(NCc1ccco1)c1ccc(Cl)c(S(=O)(=O)N2CCc3ccccc32)c1	?	?	–	–	-51	?
CCOc1ccccc1NC(=O)Nc1cc(C(=O)NCc2ccc(C)cc2)ccc1N1CCCC1	8.2µM	8.2µM	–	–	·	–
COc1cc2c(=O)n(CCCN3CCOCC3)c(=S)[nH]c2c(OC)c1OC	5.8µM	23µM	–	–	–	–
CC(C)C[C@H]1COc2cccc(N(C)CCO)c2S(=O)(=O)N1	–	–	·	·	–	·
COc1cc([C@H]2c3cc4c(cc3[C@@H](O[C@H]3O[C@H]5CO[C@@H](C)O[C@H]5[C@@H](O)[C@@H]3O)[C@@H]3COC(=O)[C@H]23)OCO4)cc(OC)c1O	·	·	·	–	·	·
COc1ccc(NC(=O)N(Cc2cccnc2)Cc2ccccc2Cl)c(OC)c1	18µM	?	–	·	–	–
Cc1cc(NC(=O)Cn2c(=O)nc(-c3ccccc3F)c3cc(Cl)ccc32)ccc1Br	–	?	–	–	·	–
CC(=O)Nc1c(C#N)c(-c2ccccc2)c(C#N)c(=O)n1-c1ccc(C)cc1	–	–	–	·	–	–
O=C(Cn1ccccc1=O)c1ccc(Cl)cc1	–	–	–	–	–	–
NC(Cc1ccccc1)C(O)c1ccco1 (stereo not given)	·	·	–	–	·	–
Cc1cccc2c1c1ccc3c(c1n2C)C(=O)C=CC3=O	0.46µM	0.41µM	–	–	–	16µM
CC1(OC(=O)C2CCCC2)C(=O)C=C2C=C(c3ccsc3)N(CCCCO)C=C2C1=O (stereo not given)	–	–	–	–[21 µM]	–	–
COc1ccc(C(=O)OC2CC3CC[C@H](C2)N3C(C)=O)cc1OC (stereo not given in full)	–[9.04 µM]	–[9.04 µM]	·	–	·	·
Fc1cccc(NC(=S)NNc2ccccc2)c1	3.26µM	2.59µM	–	·	–	?
Cc1ccc(S(=O)(=O)NC(C)(C)CN2CCCCC2)cc1	–	–	–	·	–	–
Cc1ccc(NC(=O)c2ccc(NC(=O)N3CCSc4ncccc43)cc2)c(Cl)c1	?	?	–	–	·	–
Cc1ccc(CSc2oc(-c3cccs3)nc2S(=O)(=O)c2ccccc2)cc1	?	?	–	–	·	–
